In PubChem BioAssay (NCATS):
Records with an inconclusive call do not appear. Calls of active or inactive are those of the source. The call rests on the fitted dose curve; in most records, active means well fitted cell-killing curve with a large enough effect; inconclusive means small, poorly fitted or top-dose-only effect, or effect the other way; inactive means no such curve, though single readings can be large or run the other way.
Potency means the concentration at half of the fitted maximal effect.

Assay: Quantitative High-Throughput drug screen in 47 multiple myeloma cell lines against the NCATS MIPE library collection: PCM6_Riken cell viability assay (AID 1919870); further: nearly all actives have a fitted effect of over 30% in size;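 on viability (% of control): 100% = DMSO-only wells and 0% = media-only wells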
Details: CellTiter-Glo ATP, 48 h; series mostly up to 45.8 µM; viability (% of control): at the top concentration
Method in brief: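 Plated at 500 cells per well, myeloma lines received MIPE 4.0 compounds by pin tool. Following 48 h culture at 37 °C, CellTiter-Glo luminescence gave viability relative to DMSO and media-only controls.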
In the case of Cn1c(=O)c2[nH]cnc2n(C)c1=O, the “viability (% of control)” value is reported as 92.8% (inactive). In the case of CC[C@@]1(O)C(=O)OCc2c1cc1n(c2=O)Cc2cc3c(CN(C)C)c(O)ccc3nc2-1, the Potency is reported as 1.66 µM (active). With O=c1[nH]cc(F)c(=O)[nH]1 the Potency was 10.5 µM (active). With NCCS(=O)(=O)O the “viability (% of control)” value was 120% (inactive). With CC#C[C@]1(O)CC[C@H]2[C@@H]3CCC4=CC(=O)CCC4=C3[C@@H](c3ccc(N(C)C)cc3)C[C@@]21C the Potency was 0.743 µM (active). With CC[N+](CC)(CC)CCOc1cccc(OCC[N+](CC)(CC)CC)c1OCC[N+](CC)(CC)CC the “viability (% of control)” value was 113% (inactive). For CC(CCc1ccc(O)cc1)NCCc1ccc(O)c(O)c1 (stereo not given), the Potency was 20.9 µM (active). In the case of Cc1ccccc1N1C(=O)c2cc(S(N)(=O)=O)c(Cl)cc2NC1C (stereo not given), the Potency is reported as 5.9 µM (active). In the case of CS(=O)(=O)CCNCc1ccc(-c2ccc3ncnc(Nc4ccc(OCc5cccc(F)c5)c(Cl)c4)c3c2)o1, the Potency is reported as 1.18 µM (active). In the case of NC(=O)NO, the Potency is reported as 2.35 µM (active). For CNCCCC12CCC(c3ccccc31)c1ccccc12, the Potency was 23.5 µM (active). With COc1cc2nc(N3CCN(C(=O)c4ccco4)CC3)nc(N)c2cc1OC the Potency was 7.43 µM (active). For O=C1c2c(O)ccc(O)c2C(=O)c2c(NCCNCCO)ccc(NCCNCCO)c21, the Potency was 0.935 µM (active). In the case of Nc1nc2c(ncn2COC(CO)CO)c(=O)[nH]1, the Potency is reported as 23.5 µM (active). In the case of CN(C)C(=O)C(CCN1CCC(O)(c2ccc(Cl)cc2)CC1)(c1ccccc1)c1ccccc1, the Potency is reported as 20.9 µM (active). In the case of CCCCc1oc2ccccc2c1C(=O)c1cc(I)c(OCCN(CC)CC)c(I)c1, the Potency is reported as 20.9 µM (active). For CC(C)NCC(O)c1ccc(O)c(O)c1 (stereo not given), the Potency was 1.18 µM (active). For CN(C)CCCN1c2ccccc2CCc2ccc(Cl)cc21, the Potency was 0.469 µM (active). In the case of NC12CC3CC(CC(C3)C1)C2, the Potency is reported as 3.32 µM (active). For CN(CCOc1ccc(NS(C)(=O)=O)cc1)CCc1ccc(NS(C)(=O)=O)cc1, the “viability (% of control)” value was 90.2% (inactive). In the case of CCN1CCCC1CNC(=O)c1cc(S(=O)(=O)CC)c(N)cc1OC (stereo not given), the “viability (% of control)” value is reported as 135% (inactive). With Cn1cnc2c1c(=O)[nH]c(=O)n2C the Potency was 16.6 µM (active). In the case of CN1C(C(=O)Nc2ccccn2)=C(O)c2ccccc2S1(=O)=O, the “viability (% of control)” value is reported as 108% (inactive). With CC(C(=O)O)c1cccc(C(=O)c2ccccc2)c1 (stereo not given) the Potency was 16.6 µM (active). With CN(Cc1cnc2nc(N)nc(N)c2n1)c1ccc(C(=O)N[C@@H](CCC(=O)O)C(=O)O)cc1 the Potency was 0.105 µM (active).
